Results filed as inconclusive are left out. A call without a number means that no potency is given here. Unmarked numbers belong to inactive results. Activity calls are given as the source filed them. Unless noted, calls follow the shape of the dose curve; as a rule, active = well fitted curve in the direction sought with a large enough effect in the repeat runs; inconclusive = weak or mixed curves; inactive = no such curve, though single readings can be large; an effect the other way counts as inactive or inconclusive.
How the values were obtained:
[1] = qHTS assay to identify small molecule antagonists of the thyroid receptor (TR) signaling pathway - cell viability counter screen (AID 743064); also: nearly all actives have a fitted effect of over 50% in size; also: potency is read from the fitted curve at half-maximal effect
In short: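 GH3.TRE-Luc cells, 4 h pre-plating; cpd + T3 1 nM final; 37 °C 23.5 h; CellTiter-Fluor 30 min; fluorescence read.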

[2] = qHTS assay to identify small molecule antagonists of the thyroid receptor (TR) signaling pathway (AID 743065); also: nearly all actives have a fitted effect of over 55% in size; also: potency is read from the fitted curve at half-maximal effect
In short: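 GH3.TRE-Luc rat pituitary cells (two TREs driving luciferase) were dosed with compound, then stimulated with 1 nM T3 (final) for 23.5 h at 37 C. ONE-Glo luminescence was the read-out, with CellTiter-Fluor fluorescence as the cytotoxicity counter-screen.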

[3] = test system: thyroid hormone receptor (rat, GH3 cells); experiment: qHTS assay to identify small molecule agonists of the thyroid receptor (TR) signaling pathway (AID 743066; calls by dose curve)
[4] = qHTS assay to identify small molecule antagonists of the estrogen receptor alpha (ER-alpha) signaling pathway - cell viability counter screen (AID 743074; calls by dose curve;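 also: HEK293 cells carrying ER-alpha-UAS-bla reporter stimulated with 17beta-estradiol; nearly all actives have a fitted effect of over 45% in size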)
[5] = qHTS assay to identify small molecule antagonists of the estrogen receptor alpha (ER-alpha) signaling pathway using the BG1 cell line - cell viability counter screen (AID 743081);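 also: compound given together with 17beta-estradiol as the ER stimulus; series mostly up to about 70 µM; nearly all actives have a fitted effect of over 45% in size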
Aromatase (Homo sapiens) = Aromatase (Homo sapiens) (UniProt P11511); experiment: qHTS assay to identify aromatase inhibitors (AID 743083); also: series mostly up to about 70 µM; nearly all actives have a fitted effect of over 55% in size
Chain of Aromatase (Homo sapiens) (P11511 whole entry, looked up): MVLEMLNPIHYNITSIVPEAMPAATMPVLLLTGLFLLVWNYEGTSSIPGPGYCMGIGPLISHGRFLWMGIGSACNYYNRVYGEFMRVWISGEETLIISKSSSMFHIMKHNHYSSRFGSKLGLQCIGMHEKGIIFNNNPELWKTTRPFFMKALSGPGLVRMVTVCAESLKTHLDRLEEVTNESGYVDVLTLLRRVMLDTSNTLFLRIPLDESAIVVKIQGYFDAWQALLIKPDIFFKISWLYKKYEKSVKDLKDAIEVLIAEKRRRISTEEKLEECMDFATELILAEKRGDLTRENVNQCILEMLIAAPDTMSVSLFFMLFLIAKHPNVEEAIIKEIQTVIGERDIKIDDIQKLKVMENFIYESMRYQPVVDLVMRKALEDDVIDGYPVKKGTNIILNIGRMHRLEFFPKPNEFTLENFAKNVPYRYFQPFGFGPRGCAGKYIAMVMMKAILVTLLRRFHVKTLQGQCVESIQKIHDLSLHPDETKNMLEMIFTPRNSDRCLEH

[6] = qHTS assay to identify aromatase inhibitors - cell viability counter screen (AID 743084);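 also: cells stimulated with testosterone during compound exposure; nearly all actives have a fitted effect of over 55% in size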
[7] = molecular target: Aryl hydrocarbon receptor (Homo sapiens) (UniProt P35869); experiment: qHTS assay to identify small molecule that activate the aryl hydrocarbon receptor (AhR) signaling pathway (AID 743085);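 also: HG2L7.5c1 human HepG2 liver cells with stably integrated DRE-driven firefly reporter; series mostly up to about 70 µM; nearly all actives have a fitted effect of over 15% in size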
Chain of Aryl hydrocarbon receptor (Homo sapiens) (P35869 whole entry, looked up): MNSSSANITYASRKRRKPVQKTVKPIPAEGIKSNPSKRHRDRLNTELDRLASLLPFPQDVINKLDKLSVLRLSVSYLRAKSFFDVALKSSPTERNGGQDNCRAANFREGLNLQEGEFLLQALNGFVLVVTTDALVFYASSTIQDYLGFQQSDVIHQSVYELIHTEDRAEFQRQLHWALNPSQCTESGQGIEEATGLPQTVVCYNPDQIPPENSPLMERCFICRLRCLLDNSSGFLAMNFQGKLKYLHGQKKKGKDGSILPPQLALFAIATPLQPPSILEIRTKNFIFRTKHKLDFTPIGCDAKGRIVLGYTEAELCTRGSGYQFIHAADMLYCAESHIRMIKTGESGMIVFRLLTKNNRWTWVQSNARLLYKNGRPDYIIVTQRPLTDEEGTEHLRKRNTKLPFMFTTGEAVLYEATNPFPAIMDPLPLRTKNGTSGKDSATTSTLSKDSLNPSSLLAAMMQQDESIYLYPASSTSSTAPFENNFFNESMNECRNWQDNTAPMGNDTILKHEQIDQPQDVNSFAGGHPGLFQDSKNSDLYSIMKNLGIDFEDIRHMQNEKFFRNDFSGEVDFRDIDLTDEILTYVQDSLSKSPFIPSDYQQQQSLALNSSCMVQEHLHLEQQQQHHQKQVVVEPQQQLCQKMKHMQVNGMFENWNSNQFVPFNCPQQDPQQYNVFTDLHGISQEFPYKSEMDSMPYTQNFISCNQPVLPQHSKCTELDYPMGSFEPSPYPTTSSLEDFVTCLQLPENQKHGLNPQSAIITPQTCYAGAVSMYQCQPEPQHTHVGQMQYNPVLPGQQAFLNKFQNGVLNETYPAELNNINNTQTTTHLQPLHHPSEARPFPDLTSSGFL
In short: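 Luminescence read-out: ONE-Glo reagent, 30 min at room temperature, in HG2L7.5c1 HepG2 reporter cells treated 24 h at 37C. Viability was measured beforehand by CellTiter-Fluor fluorescence after 30 min at 37C.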

[8] = qHTS assay to identify small molecule that activate the aryl hydrocarbon receptor (AhR) signaling pathway - cell viability counter screen (AID 743086);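 also: HepG2 liver cells carrying the AhR DRE luciferase reporter; series mostly up to about 70 µM; nearly all actives have a fitted effect of over 45% in size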
In short: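 HepG2-AhR-luc (HG2L7.5c1) cells, 4000/well, treated 24 h at 37 C with compound; viability measured as CellTiter-Fluor fluorescence after 30 min in the same wells as the luciferase read.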

[9] = molecular target: Peroxisome proliferator-activated receptor gamma (Homo sapiens) (UniProt P37231); experiment: qHTS assay to identify small molecule agonists of the peroxisome proliferator-activated receptor gamma (PPARg) signaling pathway (AID 743094; active = well fitted activation curve with a large enough effect in the signal ratio in the repeat runs, not every such curve was filed as active; the % refers to the signal ratio)
Chain of Peroxisome proliferator-activated receptor gamma (Homo sapiens) (P37231 whole entry, looked up): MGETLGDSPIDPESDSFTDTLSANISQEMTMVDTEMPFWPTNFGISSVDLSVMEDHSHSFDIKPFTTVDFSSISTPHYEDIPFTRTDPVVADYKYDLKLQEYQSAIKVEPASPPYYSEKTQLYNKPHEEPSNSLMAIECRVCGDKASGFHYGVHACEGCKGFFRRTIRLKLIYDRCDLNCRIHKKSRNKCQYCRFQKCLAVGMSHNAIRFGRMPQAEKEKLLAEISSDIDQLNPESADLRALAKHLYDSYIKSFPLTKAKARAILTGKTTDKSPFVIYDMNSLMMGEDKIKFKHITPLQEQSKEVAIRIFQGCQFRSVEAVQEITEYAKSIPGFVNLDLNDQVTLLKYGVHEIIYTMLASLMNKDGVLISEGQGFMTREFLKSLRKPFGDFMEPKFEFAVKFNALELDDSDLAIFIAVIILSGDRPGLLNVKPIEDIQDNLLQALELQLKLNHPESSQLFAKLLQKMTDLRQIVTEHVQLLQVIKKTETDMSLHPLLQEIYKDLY
In short: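 Cells from the PPARg UAS-bla HEK293H line are plated and incubated 5 h at 37C. Compounds in DMSO are pinned in and left 17 h at 37C. LiveBLAzer B/G substrate is then added for 1 h at room temperature before fluorescence is measured.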

[10] = molecular target: Peroxisome proliferator-activated receptor gamma (Homo sapiens) (UniProt P37231); experiment: qHTS assay to identify small molecule antagonists of the peroxisome proliferator-activated receptor gamma (PPARg) signaling pathway (AID 743191; calls by dose curve; also: series mostly up to about 63 µM; nearly all actives have a fitted effect of over 30% in size)
In short: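 GeneBLAzer PPARg UAS-bla HEK293H cells, 5 h post-plating, exposed to compounds 17 h at 37C. LiveBLAzer B/G FRET substrate added for 1 h at room temperature; beta-lactamase reporter read by fluorescence intensity.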

[11] = qHTS assay to identify small molecule antagonists of the peroxisome proliferator-activated receptor gamma (PPARg) signaling pathway - cell viability counter screen (AID 743194); also: nearly all actives have a fitted effect of over 55% in size
In short: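 Cytotoxicity counter screen in PPARg-bla HEK293H cells, same wells as reporter assay. Compounds plus 50 nM rosiglitazone (final) for 17 h at 37 C, then viability read by CellTiter-Glo luminescence.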

[12] = qHTS assay for small molecule agonists of the antioxidant response element (ARE) signaling pathway - cell viability counter screen (AID 743203; calls by dose curve; also: nearly all actives have a fitted effect of over 55% in size)
In short: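 Cytotoxicity was tested in parallel with the ARE reporter screen. ARE-bla HepG2 cells were exposed to compounds for 16 hrs, and viability was taken from CellTiter-Glo luminescence.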

[13] = qHTS assay for small molecule activators of the heat shock response signaling pathway - cell viability counter screen (AID 743209); also: nearly all actives have a fitted effect of over 50% in size
In short: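 Cytotoxicity counter screen run in parallel with the HSE beta-lactamase reporter, using the same wells. HeLa HSE-bla cells received compound for 5 h at 37 C; ATP-based CellTiter-Glo luminescence was measured after 30 min at room temperature.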

[14] = qHTS assay for small molecule activators of the heat shock response signaling pathway (AID 743210; active = well fitted activation curve with a large enough effect in the signal ratio in the repeat runs, with a control signal flat, not every such curve was filed as active; the % refers to the signal ratio;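 also: HeLa cells with beta-lactamase reporter driven by heat shock elements; series mostly up to about 63 µM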)
In short: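 Beta-lactamase reporter read-out: FRET substrate fluorescence after 2.5 h at RT, following 5 h compound treatment at 37 C of HeLa cells carrying HSE-driven bla reporter; quantitative HTS format.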

[15] = molecular target: Estrogen receptor (Homo sapiens) (UniProt P03372); experiment: qHTS assay to identify small molecule agonists of the estrogen receptor alpha (ER-alpha) signaling pathway (AID 743075; calls by dose curve;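 also: HEK293 GripTite cells with ER-alpha and UAS-driven beta-lactamase reporter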)
Chain of Estrogen receptor (Homo sapiens) (P03372 whole entry, looked up): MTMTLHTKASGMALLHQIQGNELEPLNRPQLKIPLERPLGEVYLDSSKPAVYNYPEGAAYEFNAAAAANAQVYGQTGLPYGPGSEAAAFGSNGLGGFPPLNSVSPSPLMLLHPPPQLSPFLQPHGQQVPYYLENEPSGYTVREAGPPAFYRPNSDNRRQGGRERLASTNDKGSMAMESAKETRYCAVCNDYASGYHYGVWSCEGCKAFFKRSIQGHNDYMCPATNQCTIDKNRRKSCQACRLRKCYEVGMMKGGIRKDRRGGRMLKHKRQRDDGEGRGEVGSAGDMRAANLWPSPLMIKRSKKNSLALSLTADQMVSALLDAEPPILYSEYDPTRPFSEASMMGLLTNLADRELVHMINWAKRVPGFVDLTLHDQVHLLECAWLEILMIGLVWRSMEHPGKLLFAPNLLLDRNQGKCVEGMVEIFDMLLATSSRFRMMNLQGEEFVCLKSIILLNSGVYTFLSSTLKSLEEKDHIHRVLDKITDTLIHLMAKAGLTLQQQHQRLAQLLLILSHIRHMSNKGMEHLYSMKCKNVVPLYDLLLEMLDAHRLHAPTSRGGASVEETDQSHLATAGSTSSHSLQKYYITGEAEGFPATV

[16] = molecular target: Estrogen receptor (Homo sapiens) (UniProt P03372); experiment: qHTS assay to identify small molecule agonists of the estrogen receptor alpha (ER-alpha) signaling pathway using the BG1 cell line (AID 743079); also: nearly all actives have a fitted effect of over 20% in size; also: potency is read from the fitted curve at half-maximal effect
[17] = qHTS assay to identify small molecule antagonists of the estrogen receptor alpha (ER-alpha) signaling pathway using the BG1 cell line (AID 743080; calls by dose curve;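 also: BG1 cells stimulated with 17beta-estradiol alongside compound; series mostly up to about 70 µM; nearly all actives have a fitted effect of over 25% in size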)
In short: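 After 5 days in phenol-red-free 10% charcoal-stripped FBS medium, BG1-Luc-4E2 cells were seeded, left 24 h at 37 C, co-treated with compounds and 17beta-estradiol for 21.5 h, then assayed for viability and luciferase.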

[18] = qHTS assay for small molecule agonists of the antioxidant response element (ARE) signaling pathway (AID 743202; active = well fitted activation curve with a large enough effect in the signal ratio in the repeat runs, not every such curve was filed as active; the % refers to the signal ratio)
In short: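 HepG2 ARE-bla reporter line, 2,000 cells/well; 5 h preincubation 37 C/5% CO2; compound (DMSO) 16 h 37 C; B/G FRET substrate 2 h RT; fluorescence intensity.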

SMILES	Potency [1]	Potency [2]	Potency [3]	Potency [4]	Potency [5]	Potency (Aromatase (Homo sapiens))	Potency [6]	Potency [7]	Potency [8]	outcome [9]	Potency [10]	Potency [11]	Potency [12]	Potency [13]	Potency [14]	Potency [15]	Potency [16]	Potency [17]	Potency [18]
CC(C)COC(=O)c1ccc(O)cc1	inactive	inactive	inactive	inactive	inactive	inactive	inactive	inactive	inactive	inactive	inactive	inactive	inactive	inactive	inactive	–	–	–	–
CN(C)CC/C=C1\c2ccccc2Sc2ccc(Cl)cc21	11.9 µM (active)	11.9 µM (active)	inactive	inactive	inactive	–	–	inactive	–	inactive	–	–	–	inactive	inactive	inactive	inactive	inactive	–
CC(=O)NCCO	inactive	inactive	inactive	inactive	inactive	inactive	inactive	inactive	inactive	inactive	inactive	inactive	inactive	inactive	inactive	–	–	–	–
O=C(/C=C/c1ccc([N+](=O)[O-])cc1)c1ccccc1	inactive	61.3 µM (active)	inactive	inactive	inactive	inactive	inactive	inactive	inactive	inactive	inactive	inactive	inactive	–	inactive	–	inactive	–	inactive
CS(=O)(=O)c1ccc([C@@H](C[C@H]2CCC(=O)C2)C(=O)Nc2cnccn2)cc1Cl	inactive	inactive	inactive	inactive	inactive	inactive	–	inactive	inactive	inactive	inactive	inactive	inactive	inactive	–	inactive	inactive	inactive	–
COC(CC(C)CCCC(C)(C)O)OC (stereo not drawn)	inactive	inactive	inactive	inactive	inactive	inactive	inactive	inactive	inactive	inactive	–	inactive	inactive	inactive	inactive	–	–	–	inactive
COc1ccc(C)cc1	inactive	inactive	inactive	inactive	inactive	inactive	inactive	inactive	inactive	inactive	inactive	inactive	inactive	inactive	–	–	–	–	inactive
CC(C)c1ccc(C(=O)N=C(N)N)cc1S(C)(=O)=O	inactive	inactive	inactive	inactive	inactive	inactive	inactive	inactive	inactive	inactive	inactive	inactive	inactive	inactive	inactive	inactive	–	inactive	inactive
c1ccc(CNc2ncnc3c2ncn3C2CCCCO2)cc1 (stereo not drawn)	inactive	inactive	inactive	inactive	inactive	inactive	inactive	–	inactive	inactive	–	inactive	inactive	inactive	inactive	inactive	3.44 µM (active)	–	–
CCCCCCCC(=O)OCCCCCC	inactive	inactive	inactive	inactive	inactive	inactive	inactive	inactive	inactive	inactive	inactive	inactive	–	inactive	inactive	–	–	–	inactive
C/C(C=O)=C\c1ccccc1	inactive	inactive	inactive	inactive	inactive	inactive	inactive	–	inactive	inactive	inactive	inactive	inactive	inactive	inactive	inactive	inactive	–	–
COc1ccc(-c2cc(C(F)F)nn2-c2ccc(S(N)(=O)=O)cc2)cc1F	inactive	inactive	inactive	inactive	inactive	inactive	inactive	inactive	inactive	inactive	–	inactive	–	inactive	inactive	inactive	inactive	inactive	–
O=C(O)c1cccc(Oc2ccccc2)c1	inactive	inactive	inactive	inactive	inactive	inactive	–	–	inactive	–	inactive	inactive	inactive	inactive	inactive	inactive	inactive	inactive	inactive
C=CCOC(=O)COCCC(C)C	inactive	inactive	inactive	inactive	inactive	inactive	–	inactive	inactive	inactive	inactive	inactive	inactive	inactive	inactive	inactive	inactive	inactive	inactive

Source: PubChem BioAssay (Tox21)
